Only some compounds are listed: those with a hit (about 1.6% of all), similar ones and a draw of the others.
ugtP null kill: growth inhibition of ugtP-null S. aureus, primary screen, RN4220 ugtP deletion, OD600; 16 h; growth inhibition, % (concentration not given with the values); hit rate 0.54% among 330,000; AID 1259309, 2017; in the data active = growth inhibition above about 68%;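 note: plate controls were untreated wells for no effect and antibiotic for full effect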
PfHsp40 yeast: rescue of yeast from PfHsp40 toxicity, primary screen, S. cerevisiae, ATP luminescence | S. cerevisiae expressing PfHsp40, growth rescue | hit rate 0.68% among 340,000 | AID 504582, 2011 | growth rescue, % at 12.5 µM; in the data active = growth rescue above about 28%, passing the limit was not always enough;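 note: yeast W303a lacking pdr1 and pdr3 grown in galactose medium; growth measured after three days at 30 °C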
BJeLR lethal: MLPCN primary cell-based screen for lethality selective to Ras in HRASV12 cells; hit rate 0.17% among 300,000; inhibition, % (no concentration beside the values); BJeLR (HRASV12) viability, CellTiter-Glo ATP luminescence, 48 h; in the data active = inhibition above about 50%
CCHF vOTU inh-1: CCHFV vOTU protease inhibitors, primary screen, biochemical, Pep-AMC substrate, fluorescence; Crimean-Congo hemorrhagic fever virus L polyprotein viral ovarian tumor (vOTU) protease …; inhibition, % at 11.5 µM; hit rate 0.55% among 370,000; AID 651958, 2012; note: 0% = vehicle wells with enzyme and 100% = no enzyme wells
Sa RN4220 lethal: growth inhibition of S. aureus RN4220, primary screen, OD600; AID 1259311, 2017; inhibition, % (concentration not given with the values); 16 h; hit rate 0.33% among 330,000; in the data active = inhibition above about 85%;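 note: plate controls were untreated cells for no effect and reference antibiotic for full effect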
CCHF vOTU inh-2: CCHFV vOTU protease inhibitors, confirmation, biochemical, Pep-AMC substrate, fluorescence | shares compounds with CCHF vOTU inh-1 | Recombinant CCHFV vOTU | inhibition, % at 11.5 µM | hit rate 17% among 1,900
An asterisk follows results filed as active; nt = not tested or not shown. Cut-off read from the data, not from the text of the source, unless noted: active = inhibition above about 30%; inactive = the rest.

SMILES	ugtP null kill	PfHsp40 yeast	BJeLR lethal	CCHF vOTU inh-1	Sa RN4220 lethal	CCHF vOTU inh-2
O=C(NC1CCCC1)c1ccc(CS(=O)Cc2ccccc2Cl)o1 (stereo not drawn)	-3	1	1	34*	2	-19
O=C(NN=Cc1ccc[nH]1)c1ccc(Cl)cc1	5	nt	nt	nt	-1	nt
CC1(C)CC2CC(C)(CN2C(=O)COC(=O)c2ccccc2C(F)(F)F)C1 (stereo not drawn)	nt	0	nt	33*	nt	16
CC(CCc1ccc2c(c1)OCO2)=N/N=C1/NC(=O)CC(C(=O)Nc2ccccc2F)S1 (stereo not drawn)	-7	nt	nt	nt	8	nt
O=C1C=C(c2ccnc3cc(Cl)ccc23)CC(c2ccc3c(c2)OCO3)C1 (stereo not drawn)	6	nt	nt	nt	3	nt
Cc1nn(C)c(C)c1C=NNC(=O)C(C)(C)Oc1ccc(Cl)cc1	2	nt	nt	nt	6	nt
S=C(Nc1ccc2nsnc2c1)N1CCCCC1	4	-1	nt	96*	4	-15
CCn1c(=O)c(C(=O)NCCN2CCCCC2)c(O)c2ccccc21	3	-1	0	34*	1	-12
CCN(CC(=O)Nc1ccccc1C(F)(F)F)CC(=O)c1[nH]c(C)c(C(C)=O)c1C	nt	nt	nt	38*	nt	-17
CCC1(C)Cc2ccccc2-c2nc(NN)[nH]c(=O)c21 (stereo not drawn)	1	0	-4	-15	7	nt
CN(CC(=O)Nc1ccc(F)cc1)C(=O)C1CCN(S(=O)(=O)c2ccc3c(c2)OCCO3)CC1	6	0	-4	34*	1	-16
O=C(/C=C/c1ccccc1Br)c1ccc2c(c1)OCO2	8	3	6	23	7	nt
CCO/C=C1/C(=O)N(c2ccc(OC)cc2)C(=O)c2ccccc21	9	1	11	7	-2	nt
COc1cc(/C=C(\C(=O)O)c2ccc(S(=O)(=O)N3CCCC3)s2)ccc1OCCC(C)C	-6	2	nt	32*	12	13
O=C(O)c1nc(Cl)c(Cl)c(NN=Cc2ccccc2C(F)(F)F)c1Cl	16	nt	nt	nt	2	nt
C#CCOCCOCCOCCNc1nc(N2CCN(C(=O)Cn3cc(CCCCN)nn3)CC2)nc(N2CCN(C(=O)C(CCCCN)n3cc(CCC(=O)O)nn3)CC2)n1 (stereo not drawn)	-1	nt	nt	nt	8	nt
O=C(Nc1nc(-c2ccccc2)cs1)c1ccccc1NS(=O)(=O)c1ccc(F)cc1	95*	7	31	38*	93*	-2
O=c1c2ccccc2sn1-c1ccc(Cl)cc1	nt	nt	nt	5	nt	nt
CC(=O)N1CCn2c3c(c(=O)c4cc(C)ccc42)CCC31 (stereo not drawn)	-3	0	-4	101*	6	16
Cc1ccccc1NS(=O)(=O)c1nnc(NC(=O)c2ccccc2F)s1	3	0	-1	3	8	nt
COc1ccccc1NC(=O)CSc1ccc(-c2ccccn2)nn1	3	-2	-10	27	3	nt
COc1ccc(C=NNC(=O)c2ccc(CSc3nc(C)cc(C)n3)cc2)c(OC)c1OC	2	nt	nt	nt	6	nt
COc1ccc(S(=O)(=O)N(C)C[C@@H]2Oc3cc(C#CC4CCCCC4)ccc3S(=O)(=O)N([C@@H](C)CO)C[C@@H]2C)cc1	nt	nt	nt	32*	nt	-8
CO[C@@]1(NC(=O)CSCC#N)C(=O)N2C(C(=O)O)=C(CSc3nnnn3C)CSC21 (stereo partly drawn)	6	nt	nt	nt	3	nt
C[C@H](CO)N1C[C@H](C)[C@@H](CN(C)C(=O)NC2CCCC2)Oc2cc(Br)ccc2S1(=O)=O	nt	nt	nt	30*	nt	-10
SMILES	ugtP null kill	PfHsp40 yeast	BJeLR lethal	CCHF vOTU inh-1	Sa RN4220 lethal	CCHF vOTU inh-2
O=C(NN=Cc1ccc(OC(F)F)cc1)C1=COCCO1	0	nt	nt	nt	-2	nt
CCN(CC)c1ccc(/C=N/NC(=O)c2c(Cl)cnn2C)c(O)c1	nt	546*	45	36*	nt	-11
CCOC(=O)C1=CN2CCCCC2CC1=O (stereo not drawn)	0	nt	nt	nt	8	nt
O=C1NCCOC(=O)C(Cc2ccc(F)cc2)CCC=CCC1CC(=O)N(CCO)Cc1ccccc1 (stereo not drawn)	-3	nt	nt	nt	-1	nt
COc1ccccc1-c1nc2ccccc2c(=O)n1O	4	0	3	-5	2	nt
CN1CC2C3C(=O)N(Cc4ccccc4)C(=O)C3[C@](Cc3ccccc3)(C1=O)N2C(=O)c1ccccc1 (stereo partly drawn)	3	nt	nt	nt	6	nt
Cc1ccc(NC2=C(NC(=O)c3ccccc3)C(=O)c3ccccc3C2=O)cc1Cl	88*	11	2	51*	86*	42*
COc1ccc(C=NNC(=O)CNC(=O)c2ccc(S(=O)(=O)N3CCCC3)cc2)c(OC)c1	5	nt	nt	nt	4	nt
CCCCCCCCC(=O)NC(NC(=S)N1CCOCC1)C(Cl)(Cl)Cl (stereo not drawn)	-34	1	2	36*	-3	-6
C=CCn1c(COc2ccc(F)cc2)nnc1SCC(=O)c1c[nH]c2c(CC)cccc12	-3	0	8	37*	1	3
CC(=NNC(=S)NC(C)C)c1cccc([N+](=O)[O-])c1	-3	nt	nt	nt	4	nt
CCN1CCN(C2=C(NS(=O)(=O)c3ccc(NC(C)=O)cc3)C(=O)c3ccccc3C2=O)CC1	7	1	-6	58*	11	22
CC(=O)CC(O)CC(=O)C1OC(=O)CCCCCCCc2ccccc21 (stereo not drawn)	7	nt	nt	nt	16	nt
COC(=O)c1ccsc1NS(C)(=O)=O	nt	nt	nt	31*	nt	-19
CCCCCCC(=O)N1CCN(c2cc3c(cc2F)c(=O)c(C(=O)O)cn3CC)CC1	nt	3	-2	1	nt	nt
CC1NC(=O)C(CC(N)=O)NC(=O)c2cc([N+](=O)[O-])cc(I)c2OCCC(C(=O)NC(CC(=O)O)C(N)=O)NC1=O (stereo not drawn)	3	nt	nt	nt	5	nt
O=[N+]([O-])c1ccc(N(CCO)CCO)c2c1no[n+]2[O-]	nt	nt	nt	19	nt	nt
Cc1ccc(N2CCN(N=Cc3ccccc3)CC2)cc1	9	nt	nt	nt	8	nt
CN(C)c1ccc(N/C=C/C(=O)c2ccccc2)cc1	9	-1	11	60*	9	-4
CC1=NN(c2ccc(N)cc2)C(=O)C1	5	1	1	57*	-1	-9
COc1ccc2ccccc2c1C=NNC(=O)c1cccnc1	1	nt	nt	nt	0	nt
Cn1c(COc2ccccc2O)[n+](C)c2ccccc21	0	-1	8	1	-2	nt
CCCCOc1ccc(C)cc1CN(CCO)CCO	4	0	-5	-8	6	nt
O=[N+]([O-])c1cc([N+](=O)[O-])c2nonc2c1Nc1ccc(O)cc1	17	0	3	64*	5	-6
O=c1[nH]c(=S)[nH]c2c1C(c1ccc(Br)cc1)c1c([nH]c(=S)[nH]c1=O)O2	14	0	-2	43*	4	41*
SMILES	ugtP null kill	PfHsp40 yeast	BJeLR lethal	CCHF vOTU inh-1	Sa RN4220 lethal	CCHF vOTU inh-2
Cc1ccc(S(=O)(=O)N/N=C2/CC(c3ccccc3)Oc3ccccc32)cc1[N+](=O)[O-] (stereo not drawn)	nt	1	1	38*	nt	10
CCCCOCCCNC(=O)C[C@H]1C[C@@]2(C(=O)OC)C(=C[C@H](C(C)(C)C)O[C@@H]2C)N(Cc2ccc(Cl)cc2Cl)C1=O	nt	nt	nt	39*	nt	7
CC1=C(C(=O)OCC(C)C)C2(O)C(=O)c3ccccc3C2(O)N1 (stereo not drawn)	5	0	3	30*	1	-18
Nc1c2c(nc3ccccc13)CCCC2	3	4	1	1	1	nt
Cc1[nH][nH]c(=O)c1C(c1c(C)[nH][nH]c1=O)c1cn(Cc2ccc(Cl)c(Cl)c2)c2ccccc12	88*	1	18	56*	36	9
CN(C)c1ccc(C=NNC(=O)CNC(=O)c2ccncc2)cc1	8	nt	nt	nt	0	nt

High-throughput results from PubChem BioAssay.
